# Data from ChEMBL document CHEMBL3988442, “University of Dundee, Small-Polar-MMV Screening Library” (2021).
# Out of some 85,000 compounds screened, about 440 (0.52%) showed an effect of 50% or more. Many of the other results were omitted from the sample, so strong results are more common in it than they were.
# Assay: In vitro enzyme assay to detect hydrolysis of chlorophenol red-beta-D-[…] directly proportional to the number of Toxoplasma stably expressing beta-galactosidase
# Assay type: functional, organism-based, Toxoplasma gondii
# Parameters: scale not given: in the data most compounds retested in dose-response had high values
compound,measurement,setting,value
CCCc1cc(=O)[nH]c(C(C)(N)CC)n1 (centres undefined),Percent Effect,50 µM,0.6774%
O=C1CCCN1CCCNS(=O)(=O)c1ccc(Br)s1,Percent Effect,50 µM,-1.058%
CNc1ncc2c(n1)CN(CCc1ccc(C)cc1)C2=O,Percent Effect,10 µM,-16.2%
COc1ccc(F)c(CN(CCCn2ccnc2)Cc2ccc(C)s2)c1.O=C(O)CC(O)(CC(=O)O)C(=O)O,Percent Effect,10 µM,53.53%
COc1ccc(-c2cc(NCCO)nc(N)n2)cc1C,Percent Effect,50 µM,29.21%
NS(=O)(=O)c1ccc(Sc2ccc(F)cc2F)nc1,Percent Effect,50 µM,-8.713%
CN(C1CCCCC1)S(=O)(=O)NC1CCCCNC1=O (centres undefined),Percent Effect,50 µM,-10.23%
O=C(Nc1nccs1)c1csc(NC2CCCC2)n1,Percent Effect,10 µM,94.63%
CCN1C[C@H]2CCN(C(=O)NC3CCCC3)CC[C@H]2S1(=O)=O,Percent Effect,10 µM,-4.304%
Cc1nn(C)c2c(NCc3cccnc3)nc(C(C)C)nc12,Percent Effect,10 µM,25.8%
O=S(=O)(NC1CC1)C1CCN(CCc2ccccn2)C1 (centres undefined),Percent Effect,50 µM,5.549%
Fc1ccc(CN2CCCC2Cn2cncn2)c2ncccc12 (centres undefined),Percent Effect,10 µM,-4.806%
CC(CCN)CCO (centres undefined),Percent Effect,50 µM,29.53%
CSCCCNC(=O)Nc1ncnn1C,Percent Effect,50 µM,-6.612%
Cc1ccc(C)c(NC(=O)CN2CCC(O)CC2)c1,Percent Effect,50 µM,-4.783%
CN(C)C(=O)c1ccc(Oc2ncccn2)cc1,Percent Effect,50 µM,-3.725%
Cc1nc(C2(O)CCCNCC2)sc1CCOc1ccc(F)cc1.Cl (centres undefined),Percent Effect,10 µM,11.11%
Cc1cc(C(=O)N2CCN(c3nc4c(C(C)C)cccc4s3)CC2)no1,Percent Effect,10 µM,14.68%
CCc1ccccc1OCC(=O)N1CCOCC1c1ncon1 (centres undefined),Percent Effect,10 µM,7.498%
CCC(C)(O)CCN (centres undefined),Percent Effect,50 µM,17.18%
Nc1nc2c(c(NCc3ccncc3)n1)CCCC2,Percent Effect,10 µM,12.09%
COCCNC(=O)c1cn(CC2CCCNC2)nn1 (centres undefined),Percent Effect,50 µM,-4.648%
CN1CCC(NC(=O)c2cc3ccccc3s2)C1=O (centres undefined),Percent Effect,50 µM,52.45%
Cn1ncc(C(=O)N2CCN(C(=O)c3ccco3)CC2)c1Cl,Percent Effect,10 µM,75.62%
c1cc(-c2nn3c(CN4CCOCC4)nnc3s2)ccn1,Percent Effect,10 µM,60.13%
CNC(=O)C1(N(C)CCc2ccccc2)Cc2ccccc2C1,Percent Effect,10 µM,52.85%
CC(=O)NCc1ccc(C(C)=O)s1,Percent Effect,50 µM,3.848%
CC(Cn1cccn1)NC(=O)c1cncc(Br)c1 (centres undefined),Percent Effect,50 µM,6.883%
CCCC(C(=O)OCC)S(N)(=O)=O (centres undefined),Percent Effect,50 µM,-4.644%
COC(=O)c1cnc(C)c(OC)c1,Percent Effect,50 µM,-7.167%
COC(=O)c1ccc2c(-c3ccnc(NCCO)n3)c[nH]c2c1,Percent Effect,10 µM,29.45%
Cc1cc(C(=O)N(C)Cc2cccs2)nc(N2CCCCC2)n1,Percent Effect,10 µM,73.87%
CSCc1nnc(SCC(=O)NC2(C#N)CCCC2)o1,Percent Effect,50 µM,9.959%
COc1ccc(CCNC(=O)NCCCC(N)=O)cc1,Percent Effect,50 µM,98.98%
CN(Cc1ccccc1)C1(C(=O)O)Cc2ccccc2C1,Percent Effect,10 µM,-0.5507%
O=C(N1CCOCC1)[C@@]12CCO[C@@H]1CCN(C1CCC1)C2.O=C(O)C(F)(F)F,Percent Effect,10 µM,41.32%
Cc1ccc(C(=O)NCC(C)(C)N(C)C)cn1,Percent Effect,50 µM,-0.683%
CN1CCOC(C(=O)N(C)Cc2cccc(O)c2)C1 (centres undefined),Percent Effect,50 µM,-4.809%
COc1ccc(CC(C)(C#N)NC(C)=O)cc1OC (centres undefined),Percent Effect,50 µM,14.61%
NC(=O)Cc1ccc(-c2ccc(C(N)=O)c(Cl)c2)cc1,Percent Effect,50 µM,-4.393%
CC(C)c1ccc(S(=O)(=O)C(C)C(N)=O)cc1 (centres undefined),Percent Effect,50 µM,-3.645%
CN(CCC(N)=O)Cc1ccc(Cl)s1,Percent Effect,50 µM,-3.537%
Cn1cc(Br)c(CO)n1,Percent Effect,50 µM,1.484%
Cc1cn2c(n1)C(CNCc1cnn3ccccc13)CCC2 (centres undefined),Percent Effect,10 µM,-1.725%
OCCN(CCO)Cc1ccc(Br)c2cccnc12,Percent Effect,10 µM,9.5%
Cc1ccc(CNCCN2CCOCC2)s1,Percent Effect,50 µM,-0.4782%
COc1cc2cc(C(=O)N[C@@H](C)C(=O)O)n(C)c2c(OC)c1OC,Percent Effect,10 µM,-3.586%
CCC(=O)NC1CCCN(Cc2noc(C)n2)C1 (centres undefined),Percent Effect,50 µM,11.52%
Nc1ncccc1CN1CCN(C2CCOCC2)CC1,Percent Effect,50 µM,4.597%
CC1c2ccsc2CCN1CCC(=O)NC(N)=O (centres undefined),Percent Effect,50 µM,-3.706%
CN(Cc1ccccn1)Cc1csnn1,Percent Effect,50 µM,13.21%
CC(=O)Nc1ncc(S(=O)(=O)N2CCCC(C)C2)s1 (centres undefined),Percent Effect,10 µM,-8.14%
O=C1CCCCN1c1ccc(S(=O)(=O)NC2CC2)cc1,Percent Effect,50 µM,98.35%
CCc1nc(NCCCn2cccn2)c2c(n1)c(C)nn2C,Percent Effect,10 µM,7.651%
CCn1ncc(-c2cc(C(F)(F)F)nc(N3CCC(N)CC3)n2)c1C,Percent Effect,10 µM,74.85%
Cc1cc(C)c(C#N)c(N2CCC(Cc3ccccc3)CC2)n1,Percent Effect,10 µM,-2.69%
Cc1cc(NCCO)nc2ccccc12,Percent Effect,50 µM,-2.255%
Cc1ccc(C(=O)Nc2cc(C(C)C)n[nH]2)cn1,Percent Effect,10 µM,-1.588%
NCCC(=O)N1CCCC(CCc2ccc(F)cc2)C1 (centres undefined),Percent Effect,50 µM,62.64%
CCCC(=O)N(C)Cc1cccc(OC(C)C)c1,Percent Effect,10 µM,0.05359%
Cc1nn(-c2ccc(F)cc2)cc1CN,Percent Effect,50 µM,-3.262%
NC1CCN(Cc2ccccc2)C1=O (centres undefined),Percent Effect,50 µM,57.3%
CCc1cccc(C)c1NC(=O)CN1CCNC(=O)C1,Percent Effect,50 µM,-0.5853%
CCN(CCNS(=O)(=O)N1CCOCC1)C(=O)OC(C)(C)C,Percent Effect,10 µM,51.95%
CC(C)C(NC(=O)c1ccco1)C(=O)N1CCOCC1 (centres undefined),Percent Effect,50 µM,-3.141%
CCC(C#N)NC(=O)c1ccc(Oc2cccnc2)cc1 (centres undefined),Percent Effect,10 µM,-3.821%
Cn1cc(CN2C[C@@H]3COC[C@H](C(=O)Nc4cccnc4)[C@@H]3C2)cn1.O=C(O)C(F)(F)F.O=C(O)C(F)(F)F,Percent Effect,10 µM,79.48%
CC(=O)Nc1nc(CC(=O)NCc2ccco2)cs1,Percent Effect,50 µM,-28.1%
O=C([C@@H]1CCO[C@@H]2CCN(CC3CC3)C[C@H]21)N1CCCCO1,Percent Effect,10 µM,96.45%
NC(c1ccccc1)C1(CO)CCC1 (centres undefined),Percent Effect,50 µM,8.034%
Cc1noc(NC(=O)c2ccc(F)cc2)n1,Percent Effect,10 µM,-4.949%
COc1c(CNCCCNS(C)(=O)=O)c(C)nn1C,Percent Effect,50 µM,-17.44%
O=C(NC1(CCO)CCC1)c1c(O)cc(F)cc1F,Percent Effect,50 µM,-3.362%
COc1ccc(CN)c(F)c1,Percent Effect,50 µM,0.131%
CN(CC(C)(CO)CO)C(=O)Nc1cc(F)cc(F)c1,Percent Effect,10 µM,14.95%
CN(Cc1ccco1)C(=O)Nc1ccc(N(C)C)nc1,Percent Effect,50 µM,24.04%
Cc1ccc(-c2cccc(N3CCC(NC4CCOCC4)CC3)c2)cc1,Percent Effect,10 µM,36.9%
O=C1c2ccc(F)cc2C(=O)N1Cc1ccno1,Percent Effect,50 µM,5.807%
CCS(=O)(=O)CCNC(C)(CO)C1CCCCC1 (centres undefined),Percent Effect,50 µM,-6.595%
CCCOc1cccc(NCC(=O)N2CCNC2=O)c1,Percent Effect,50 µM,1.752%
O=C(NCc1cccnc1)c1cn(CCc2ccccc2)nn1,Percent Effect,10 µM,7.216%
COCCNc1nc(-c2ccc(O)cc2O)cs1,Percent Effect,50 µM,0.3364%
CCNC(=O)c1cc2ccc(OC)cc2[nH]1,Percent Effect,50 µM,-0.6946%
CCNc1ncc2c(n1)CN(c1cccc(OC)c1)C2=O,Percent Effect,10 µM,76.16%
O=S(=O)(NC1CCCC1)C1CCOCC1,Percent Effect,50 µM,42.45%
COc1ccccc1C(=O)N1CCN(C2CC2)C(=O)C1,Percent Effect,50 µM,-3.275%
O=C(c1ccc2c(c1)OCCCO2)N1CCCC(n2cccn2)C1 (centres undefined),Percent Effect,10 µM,55.61%
O=C(c1cnn(-c2ccccc2)c1)N1CCCCC1,Percent Effect,50 µM,-4.798%
CC(C)n1cnnc1CN1CCN(c2nc[nH]n2)CC1,Percent Effect,50 µM,14.64%
CC(C)n1nc2c(cc1=O)CN(c1ncnc3sccc13)CC2,Percent Effect,10 µM,1.477%
CCCN(C)C(CO)c1ccc(OC)cc1 (centres undefined),Percent Effect,50 µM,-2.385%
CCN1CCc2nc(NC(=O)c3ccncc3)sc2C1,Percent Effect,50 µM,61.16%
O=C(NCCN1CCOCC1)c1cc(-c2ccccc2Cl)[nH]n1,Percent Effect,10 µM,-1.617%
COC(=O)c1cnc(O)cn1,Percent Effect,50 µM,0.4239%
CN(CCC#N)C(CCO)c1ccccc1 (centres undefined),Percent Effect,50 µM,25.8%
NC(=O)CN1CCn2cccc2C1c1ccccc1 (centres undefined),Percent Effect,50 µM,-16.03%
Cc1cc(=O)cc(C(=O)NCCC(C)n2ccnc2)o1 (centres undefined),Percent Effect,50 µM,85.97%
NCc1ccc(CN2CCCCC2)cc1,Percent Effect,50 µM,0.9541%
CCOCCSc1nnnn1CC1CCCO1 (centres undefined),Percent Effect,50 µM,4.057%
CN(C)CCC1CN(C(=O)CCc2cccs2)CCO1 (centres undefined),Percent Effect,50 µM,-11.11%
Cl.NC(CC1CCCC1)c1ccccc1 (centres undefined),Percent Effect,10 µM,-47.66%
COc1c(C)cnc(CN(C)C2CCCCC2)c1C,Percent Effect,10 µM,62.27%
CCNC(=O)CN1CCCC(c2nccn2CC)C1 (centres undefined),Percent Effect,50 µM,95.83%
CC1Cc2cc(CO)ccc2O1 (centres undefined),Percent Effect,50 µM,-10.07%
CCC(N)C(=O)N1CCN(c2ccncc2Cl)CC1 (centres undefined),Percent Effect,50 µM,0.3763%
COCCCOC1CN(C(=O)c2cc(F)ccc2C)C1,Percent Effect,50 µM,0.2477%
OC[C@@H]1CCCN1c1nccc(-c2c[nH]nc2-c2ccncc2)n1,Percent Effect,10 µM,-24.25%
Cn1nccc1NC(=O)N1CCOCC1C1CC1 (centres undefined),Percent Effect,50 µM,-2.135%
Cc1cc(C)nc(NC(=O)NC2CCC(O)CC2)c1 (centres undefined),Percent Effect,50 µM,31.49%
NC(=O)CN1CC(c2nc(C3CC3)no2)C1.O=C(O)C(=O)O,Percent Effect,10 µM,-8.991%
O=C(O)C(F)(F)F.O=C1COC2(CCN(S(=O)(=O)C3CC3)CC2)CN1c1cccnc1,Percent Effect,10 µM,59.25%
Cc1ccc(C2COCCN2)o1 (centres undefined),Percent Effect,50 µM,3.644%
CC(C)CC(=O)N1CC[C@H]2N(C)CC[C@@]2(C(=O)Nc2ccccc2)CC1.O=C(O)C(F)(F)F,Percent Effect,10 µM,95.11%
CCOCCN1CCN(CC(C)O)CC1 (centres undefined),Percent Effect,50 µM,-13.93%
